Assay in all cases: log2 fold change, soluble protein after heating vs DMSO (PISA); higher = thermal stabilisation; K562 cells, 10 uM, 30 min; active = over 0.2 and 3.5 SD of the protein, either way, in both replicates (recomputed)
Compound in test [1]: C#Cc1cccc(Nc2ncnc3cc(OCCOC)c(OCCOC)cc23)c1 [erlotinib]
The procedure, abridged:
(§1)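 K562 cells at 2×10^6 cells/mL were treated for 30 min with 10 μM compound, and aliquots were heated for 3 min over 48°C-58°C before pooling. Extraction used PBS with 0.5% NP-40 at 4°C, and soluble protein was the supernatant after 21,000xg for 90 min, measured by TMTpro 16plex LC-MS/MS with channel sums equalised. Thermal stability values, relative to control samples and from duplicates, are log2 fold changes.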

Compound in test [2]: C/C(=N\NC(=O)C1=CC(=CC=C1)S(=O)(=O)N2CCOCC2)/C3=C(C=CC(=C3)Cl)O
The procedure, abridged: as §1

Compound in test [3]: C1=CC(=C(C=C1Cl)C2=NC3=NC=CN=C3C(=N2)NC4=CC=NC=C4)F
The essentials:
as §1

Compound in test [4]: C1=CC(=CC=C1C2=NC3=C(N2)C=C(C=C3)C(=O)N)OC4=CC=C(C=C4)Cl
The procedure, abridged: as §1

Compound in test [5]: C1=CC2=C(C=CC(=C2)/C=C\3/C(=O)NC(=NCC4=CC=CS4)S3)N=C1
The procedure, abridged: as §1

Compound in test [6]: C1=CC2=NC=CN=C2C=C1/C=C/3\C(=O)NC(=O)S3
The essentials:
as §1

Compound in test [7]: C1=CC=C(C=C1)C2=NC(=C(N2)C3=CC=NC=C3)C4=CC(=C(C=C4)Cl)O
The essentials: as §1

Compound in test [8]: C1=CC=C2C(=C1)C3=NNC4=CC=CC(=C43)C2=O
The essentials:
as §1

Compound in test [9]: C1CCN(C1)C(=O)NC2=CC=CC(=C2)NC3=NC=C(C(=N3)NCCC4=CN=CN4)Br
The procedure, abridged:
as §1

Compound in test [10]: C1CN(CCC1(CC2=CC=C(C=C2)Cl)N)C3=NC=NC4=C3C=CN4
The procedure, abridged:
as §1

Compound in test [11]: C=CC(=O)N1CCC[C@@H](n2nc(-c3ccc(Oc4ccccc4)cc3)c3c(N)ncnc32)C1 [ibrutinib]
The procedure, abridged:
as §1

Compound in test [12]: CC(=O)c1cnc2ccc(-c3cc(Cl)c(O)c(Cl)c3)nc2c1N[C@H]1CC[C@H](CN(C)C)CC1
The procedure, abridged:
as §1

Compound in test [13]: CC(C)(C)Cn1c(N)nc2ccc(-c3[nH]c(C(C)(C)C)nc3-c3ccc(F)cc3)nc21 [ralimetinib]
The procedure, abridged:
as §1

Compound in test [14]: CC(C)(O)CC(=O)NCCn1ccc2ncnc(Nc3ccc(Oc4cccc(C(F)(F)F)c4)c(Cl)c3)c21
The essentials: as §1

Compound in test [15]: CC(C)C1=C2N=C(C=C(N2N=C1)NCC3=CC=CC=C3)NCCCCCCN
The essentials: as §1

Compound in test [16]: CC(C)C[C@@H](C=O)NC(=O)[C@H](CC(C)C)NC(=O)[C@H](CC(C)C)NC(=O)OCc1ccccc1
The essentials: as §1

Compound in test [17]: CC1=C(C(CC(=O)N1)C2=CC=C(C=C2)C(F)(F)F)C(=O)NC3=C(C=C4C(=C3)C=NN4)F
The procedure, abridged: as §1

Compound in test [18]: CC1=C(C2=C(C=C1)C(=O)C3=CC=CC=C3N2CCCN)C
The essentials: as §1

Compound in test [19]: C1COCCN1CCN2C3=CC=CC=C3N=C2NC(=O)C4=CC(=CC=C4)[N+](=O)[O-] [IRAK-1-4 Inhibitor I]
The procedure, abridged:
as §1

Compound in test [20]: CC(C)N(C[C@H]1O[C@@H](n2cnc3c(N)ncnc32)[C@H](O)[C@@H]1O)[C@H]1C[C@@H](CCc2nc3cc(C(C)(C)C)ccc3[nH]2)C1 [pinometostat]
The essentials: as §1

The full data set covers some 7,900 targets. This sample favours those with a hit. About 0.6% of all pairs of compound and target were hits. Unmarked numbers belong to inactive results.

Sequence of UniProt Q14145 (Q14145 whole entry, looked up): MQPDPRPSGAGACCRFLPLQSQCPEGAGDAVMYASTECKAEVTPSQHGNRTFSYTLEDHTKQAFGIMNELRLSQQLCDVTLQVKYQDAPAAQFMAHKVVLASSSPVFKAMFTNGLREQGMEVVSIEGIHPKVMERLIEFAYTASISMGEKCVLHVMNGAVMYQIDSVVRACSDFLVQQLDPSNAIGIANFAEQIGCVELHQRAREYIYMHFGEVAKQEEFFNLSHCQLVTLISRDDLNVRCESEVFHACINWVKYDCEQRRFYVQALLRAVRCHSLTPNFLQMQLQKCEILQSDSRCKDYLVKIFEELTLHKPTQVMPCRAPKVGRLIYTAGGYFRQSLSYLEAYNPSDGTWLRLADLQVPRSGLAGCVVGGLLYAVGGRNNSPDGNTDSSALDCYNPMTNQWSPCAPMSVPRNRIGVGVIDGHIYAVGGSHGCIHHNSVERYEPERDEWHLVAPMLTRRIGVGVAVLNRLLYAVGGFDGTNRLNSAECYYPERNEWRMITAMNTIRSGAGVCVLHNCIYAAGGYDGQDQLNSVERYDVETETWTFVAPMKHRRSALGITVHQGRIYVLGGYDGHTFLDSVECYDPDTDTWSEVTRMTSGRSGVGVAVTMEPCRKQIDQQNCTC
Sequence of UniProt Q9H3U5 (Q9H3U5 whole entry, looked up): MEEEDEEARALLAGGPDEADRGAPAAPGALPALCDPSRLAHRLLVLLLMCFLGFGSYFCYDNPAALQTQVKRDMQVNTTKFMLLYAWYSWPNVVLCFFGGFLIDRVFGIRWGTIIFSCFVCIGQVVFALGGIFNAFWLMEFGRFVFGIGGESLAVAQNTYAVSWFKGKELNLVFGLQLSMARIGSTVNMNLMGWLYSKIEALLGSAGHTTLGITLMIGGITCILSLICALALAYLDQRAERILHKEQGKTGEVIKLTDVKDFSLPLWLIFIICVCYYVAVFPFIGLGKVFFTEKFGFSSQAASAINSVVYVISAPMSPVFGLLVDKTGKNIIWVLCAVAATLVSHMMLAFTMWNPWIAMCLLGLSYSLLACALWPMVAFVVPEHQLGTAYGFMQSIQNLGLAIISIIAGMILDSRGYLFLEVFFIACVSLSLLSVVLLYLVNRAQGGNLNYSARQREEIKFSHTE
Sequence of UniProt Q9H1B7 (Q9H1B7 whole entry, looked up): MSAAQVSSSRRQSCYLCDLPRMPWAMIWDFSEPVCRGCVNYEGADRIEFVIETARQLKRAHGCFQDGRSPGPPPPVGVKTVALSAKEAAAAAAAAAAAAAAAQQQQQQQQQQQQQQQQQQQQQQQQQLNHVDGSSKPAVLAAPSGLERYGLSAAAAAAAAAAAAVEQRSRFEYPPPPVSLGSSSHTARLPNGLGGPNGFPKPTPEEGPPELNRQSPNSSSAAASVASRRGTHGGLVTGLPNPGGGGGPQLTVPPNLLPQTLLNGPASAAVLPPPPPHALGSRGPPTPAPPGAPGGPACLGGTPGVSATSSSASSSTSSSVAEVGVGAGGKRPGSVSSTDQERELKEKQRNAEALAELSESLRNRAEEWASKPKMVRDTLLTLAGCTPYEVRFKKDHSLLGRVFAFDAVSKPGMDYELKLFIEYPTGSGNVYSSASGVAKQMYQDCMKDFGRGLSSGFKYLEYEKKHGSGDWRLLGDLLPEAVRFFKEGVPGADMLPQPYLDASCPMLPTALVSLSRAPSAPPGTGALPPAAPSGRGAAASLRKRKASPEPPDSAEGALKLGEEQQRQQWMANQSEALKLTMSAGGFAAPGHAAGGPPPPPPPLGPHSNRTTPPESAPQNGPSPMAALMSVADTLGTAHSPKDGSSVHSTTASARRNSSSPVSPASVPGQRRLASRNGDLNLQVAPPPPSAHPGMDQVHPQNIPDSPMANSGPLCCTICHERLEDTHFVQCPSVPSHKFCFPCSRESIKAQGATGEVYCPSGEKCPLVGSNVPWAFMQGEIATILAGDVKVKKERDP
Sequence of UniProt Q32MZ4 (Q32MZ4 whole entry, looked up): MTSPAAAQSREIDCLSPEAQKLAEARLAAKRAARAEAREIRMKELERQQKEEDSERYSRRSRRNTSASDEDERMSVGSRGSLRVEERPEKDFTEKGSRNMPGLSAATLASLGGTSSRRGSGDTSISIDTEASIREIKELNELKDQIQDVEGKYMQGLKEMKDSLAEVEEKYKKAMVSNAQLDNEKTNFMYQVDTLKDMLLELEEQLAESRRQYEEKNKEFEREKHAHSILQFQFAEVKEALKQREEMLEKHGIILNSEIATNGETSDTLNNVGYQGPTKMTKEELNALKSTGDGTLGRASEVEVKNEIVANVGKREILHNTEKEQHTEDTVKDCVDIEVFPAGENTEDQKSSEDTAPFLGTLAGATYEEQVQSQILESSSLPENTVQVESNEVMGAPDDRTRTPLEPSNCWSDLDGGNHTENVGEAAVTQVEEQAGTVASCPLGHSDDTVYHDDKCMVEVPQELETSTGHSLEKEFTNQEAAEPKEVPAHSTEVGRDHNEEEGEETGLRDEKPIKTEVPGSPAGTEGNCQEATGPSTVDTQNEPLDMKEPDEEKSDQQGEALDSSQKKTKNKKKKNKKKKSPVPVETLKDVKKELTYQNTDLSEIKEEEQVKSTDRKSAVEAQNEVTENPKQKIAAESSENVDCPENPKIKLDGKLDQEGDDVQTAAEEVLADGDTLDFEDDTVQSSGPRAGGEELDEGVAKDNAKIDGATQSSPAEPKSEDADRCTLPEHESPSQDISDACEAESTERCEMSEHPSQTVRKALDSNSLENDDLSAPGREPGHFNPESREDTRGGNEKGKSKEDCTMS
Sequence of UniProt Q9Y5V3 (Q9Y5V3 whole entry, looked up): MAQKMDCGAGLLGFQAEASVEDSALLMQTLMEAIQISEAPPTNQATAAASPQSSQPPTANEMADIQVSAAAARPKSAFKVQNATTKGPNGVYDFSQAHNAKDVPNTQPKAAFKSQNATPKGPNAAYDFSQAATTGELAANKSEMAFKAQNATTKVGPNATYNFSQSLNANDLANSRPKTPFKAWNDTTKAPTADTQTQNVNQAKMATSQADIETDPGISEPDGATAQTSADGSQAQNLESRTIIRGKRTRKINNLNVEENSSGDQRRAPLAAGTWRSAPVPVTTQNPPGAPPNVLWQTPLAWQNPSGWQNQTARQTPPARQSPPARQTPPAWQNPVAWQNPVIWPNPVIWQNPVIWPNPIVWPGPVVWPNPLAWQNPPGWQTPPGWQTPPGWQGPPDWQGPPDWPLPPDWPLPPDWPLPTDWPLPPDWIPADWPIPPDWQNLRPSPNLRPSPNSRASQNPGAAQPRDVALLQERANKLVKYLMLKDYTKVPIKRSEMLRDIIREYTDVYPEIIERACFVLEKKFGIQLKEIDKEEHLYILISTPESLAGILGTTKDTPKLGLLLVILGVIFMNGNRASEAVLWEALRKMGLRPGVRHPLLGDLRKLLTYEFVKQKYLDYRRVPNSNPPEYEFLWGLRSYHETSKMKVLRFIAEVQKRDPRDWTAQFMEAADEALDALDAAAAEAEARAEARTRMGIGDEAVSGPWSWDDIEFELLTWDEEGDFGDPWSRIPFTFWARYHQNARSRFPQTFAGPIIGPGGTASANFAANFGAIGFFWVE
Sequence of UniProt P51884 (P51884 whole entry, looked up): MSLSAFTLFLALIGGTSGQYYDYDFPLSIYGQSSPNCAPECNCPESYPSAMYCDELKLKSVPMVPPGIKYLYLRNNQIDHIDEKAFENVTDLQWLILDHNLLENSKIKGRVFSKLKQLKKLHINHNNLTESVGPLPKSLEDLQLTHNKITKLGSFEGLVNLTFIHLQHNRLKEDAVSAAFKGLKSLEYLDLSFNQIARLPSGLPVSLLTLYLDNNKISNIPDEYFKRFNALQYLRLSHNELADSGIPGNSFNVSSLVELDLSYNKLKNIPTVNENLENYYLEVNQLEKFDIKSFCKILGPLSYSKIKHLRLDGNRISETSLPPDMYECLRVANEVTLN
Sequence of UniProt Q9BQD3 (Q9BQD3 whole entry, looked up): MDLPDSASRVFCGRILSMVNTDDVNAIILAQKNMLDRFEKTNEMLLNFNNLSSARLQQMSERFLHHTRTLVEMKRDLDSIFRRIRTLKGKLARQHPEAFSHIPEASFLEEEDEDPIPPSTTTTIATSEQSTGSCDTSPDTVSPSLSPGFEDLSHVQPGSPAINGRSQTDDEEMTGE
Sequence of UniProt O94889 (O94889 whole entry, looked up): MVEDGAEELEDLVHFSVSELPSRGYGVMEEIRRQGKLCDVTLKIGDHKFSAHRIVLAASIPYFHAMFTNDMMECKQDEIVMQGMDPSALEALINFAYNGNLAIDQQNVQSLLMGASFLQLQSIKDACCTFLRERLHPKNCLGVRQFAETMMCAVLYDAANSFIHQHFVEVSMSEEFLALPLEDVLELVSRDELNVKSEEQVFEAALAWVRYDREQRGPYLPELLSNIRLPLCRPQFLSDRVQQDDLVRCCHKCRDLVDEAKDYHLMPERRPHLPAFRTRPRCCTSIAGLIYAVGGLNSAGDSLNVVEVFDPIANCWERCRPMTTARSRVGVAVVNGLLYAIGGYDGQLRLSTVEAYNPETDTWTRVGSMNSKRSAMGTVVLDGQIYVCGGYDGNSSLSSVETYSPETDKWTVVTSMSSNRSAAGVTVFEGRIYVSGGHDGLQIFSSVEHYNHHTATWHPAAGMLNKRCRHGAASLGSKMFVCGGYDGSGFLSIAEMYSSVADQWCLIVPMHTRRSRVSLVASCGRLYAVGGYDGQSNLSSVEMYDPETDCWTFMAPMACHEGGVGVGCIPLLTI
Sequence of UniProt P43361 (P43361 whole entry, looked up): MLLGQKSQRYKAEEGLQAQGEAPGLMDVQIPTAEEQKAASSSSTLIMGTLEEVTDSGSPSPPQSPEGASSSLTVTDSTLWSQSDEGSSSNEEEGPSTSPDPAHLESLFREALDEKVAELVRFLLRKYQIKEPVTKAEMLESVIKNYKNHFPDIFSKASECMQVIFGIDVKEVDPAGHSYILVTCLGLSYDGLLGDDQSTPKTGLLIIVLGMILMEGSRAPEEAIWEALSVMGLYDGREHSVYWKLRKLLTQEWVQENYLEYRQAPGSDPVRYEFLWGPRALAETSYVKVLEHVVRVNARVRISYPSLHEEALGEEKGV

Regarding MFSD1 isoform 6 (UniProt Q9H3U5), the log2 fold change in test [1] was -0.011; in test [2], 0.011; in test [3], 0.006; in test [4], 0.029; in test [5] it was -0.002; in test [6], -0.009. The log2 fold change in test [7] was 0.018; in test [8], 0.014; in test [9], 0.059; in [10] it was 0.084; in [11] it was 0.017; in test [12], 0.025. For the same target, the log2 fold change in [13] was -0.172; in test [14], 0.055; in test [15], -0.427 (active); in test [16] it was 0.043; in [17], 0.017; in test [18] it was 0.08.
Consider IRF2BPL (UniProt Q9H1B7), for which the log2 fold change is -0.021 in test [1]; 0.023 in [2]; 0.068 in test [3]; 0.04 in [4]; -0.03 in [5]; 0.064 in test [6]. For the same target, the log2 fold change in [7] is 0.089; in [8] it was 0.025; in [9], -0.041; in test [10], -0.022; in test [19] it was 0.031; in test [11], 0.038. The log2 fold change is 0.008 in [12]; 0.013 in test [13]; -0.18 in [14]; 0.076 in [15]; 0.063 in test [16]; -0.206 in [20]. Moreover, the values for the log2 fold change in test [17] and in test [18] were 0.044 and 0.093, respectively.
In the case of KEAP1 (UniProt Q14145), the log2 fold change in test [1] was -0.015; in test [2], -0.031; in test [3] it was 0.025; in [4], -0.021; in [5] it was 0.025; in [6], 0.159. Besides, the log2 fold change in test [7] was -0.098; in test [8], 0.023; in test [9], -0.045; in [10], -0.034; in test [19] it was 0.008; in [11] it was -0.085. Also, the log2 fold change was 0.022 in test [12]; 0.074 in [13]; -0.07 in test [14]; -0.233 (active) in test [15]; 0.023 in test [16]; 0.109 in [20]. The log2 fold change in test [17] was -0.017; in test [18], 0.028.
Take MAGEA8 (UniProt P43361): the log2 fold change in [1] was 0.033; in [2], 0.038; in test [4] it was -0.075; in test [5], -0.04; in test [6], 0.132; in [7] it was -0.028. Also, the log2 fold change was -0.098 in test [8]; 0.052 in [9]; 0.099 in test [10]; 0.014 in [19]; -0.086 in test [11]; 0.128 in [12]. In addition, the log2 fold change is -0.02 in test [13]; -0.146 in test [15]; 0.068 in test [16]; 0.024 in test [20]; 0.077 in test [17]; -0.265 in [18].
In the case of LUM (UniProt P51884), the log2 fold change is -0.147 in [1]; -0.043 in [2]; 0.095 in [3]; 0.039 in [4]; 0.063 in test [5]; -0.057 in test [7]. Further, the log2 fold change in [8] was -0.068; in test [9], 0.185; in test [10], 0.307; in test [19], -0.038; in [12] it was 0.078; in test [13] it was -0.054. The log2 fold change in test [14] was 0.263; in test [15], 0.124; in [16], 0.023; in test [20] it was -0.068; in test [17] it was -0.151; in test [18], -0.256.
In the case of LRRFIP1 isoform 4 (UniProt Q32MZ4), the log2 fold change was -0.122 in [1]; -1.2 (active) in test [2]; -0.121 in test [3]; -0.006 in test [4]; -0.045 in [5]; 0.072 in [8]. Further, the log2 fold change in [19] was -0.06; in [12], 0.163; in [14], -0.019; in test [15], 0.031; in [20] it was -0.019.
Take KXD1 (UniProt Q9BQD3): the log2 fold change in test [1] is 0.069; in [2], 0.018; in test [3], 0.011; in test [4], -0.005; in test [5], 0.083; in test [6], 0.024. The log2 fold change was 0.01 in [7]; 0.018 in [8]; 0.022 in test [9]; 0.036 in [10]; 0.092 in test [11]; -0.073 in [12]. For the same target, the log2 fold change is -0.053 in test [13]; 0.034 in test [14]; -0.181 in [15]; 0.041 in test [16]; 0.057 in test [18].
As to KLHL18 (UniProt O94889), the log2 fold change was -0.011 in test [1]; 0 in [2]; 0.12 in [3]; 0.022 in test [4]; 0.031 in [5]; -0.02 in test [6]. Besides, the log2 fold change was -0.042 in test [7]; -0.085 in [8]; -0.042 in test [9]; -0.026 in test [10]; 0.082 in test [11]; 0.104 in test [12]. Also, the log2 fold change in [13] was 0.055; in test [14], 0.006; in test [15] it was -0.117; in test [16], -0.111; in test [17], 0.026; in test [18] it was 0.088.
As for MAGED1 isoform 2 (UniProt Q9Y5V3), the log2 fold change is 0.024 in test [1]; 0.044 in test [2]; -0.311 in test [3]; -0.059 in [4]; -0.064 in test [5]; -0.012 in [8]. The log2 fold change in [12] is 0.03; in test [14], -0.136; in [15] it was 0; in [17] it was 0.019.

The record behind these values is the supplement of paper PMC10849652.
